Inconclusive results are not listed. Values without a mark were called inactive. Activity calls are given as the source filed them. The call rests on the fitted dose curve; in most records, active means well fitted inhibition curve with a large enough effect; inconclusive means small, poorly fitted or top-dose-only effect; inactive means flat fitted curve, though single readings scatter.
On the % scale 0 is the no-effect control and ±100 the full control effect; potency means the concentration at half of the fitted maximal effect.

This assay has as its system NIH3T3. Briefly: Cytotoxic Profiling of Annotated Libraries Using Quantitative High-Throughput Screening (AID 1296008). Further: nearly all actives have a fitted effect of over 60% in size. To be noted: Five cell lines viability, CellTiter-Glo ATP luminescence, 48-72 h; max response: active compounds read low. In short, it runs like this:
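Cells exposed to compounds for 48 or 72 hr at 37 degrees Celsius. Viability read as ATP-coupled luminescence with CellTiter-Glo after 10 min at room temperature.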
In general terms: ATP-based viability assays read luminescence as a measure of living cells.
For the compound `CC(C=CC1=C(C)CCCC1(C)C)=CC=CC(C)=CC(=O)Nc1ccc(O)cc1`, the Potency was 48.1 µM (active).
Still for that read-out and setting: to `COC[C@H](NC(=O)c1cnc(C)s1)C(=O)N[C@@H](COC)C(=O)N[C@@H](Cc1ccccc1)C(=O)[C@@]1(C)CO1` belongs 0.833 µM (active).
Same read-out and setting: with `CCCCCN=C(N)NN=Cc1c[nH]c2ccc(OC)cc12` the figure was 13.2 µM (active).
Turning to `CC(C)(O)CC[C@@H](O)[C@](C)(O)[C@H]1CC[C@@]2(O)C3=CC(=O)[C@@H]4C[C@@H](O)[C@@H](O)C[C@]4(C)[C@@H]3CC[C@]12C`, the max response is 0.822%.
Turning to `NC(=O)N1CCC(CC(=O)N2CCC([C@H]3c4ncc(Br)cc4CCc4cc(Cl)cc(Br)c43)CC2)CC1`, the max response is -22.6%.
`COc1cc(OC)c(C=CS(=O)(=O)Cc2ccc(OC)c(NCC(=O)O)c2)c(OC)c1`: the Potency is 0.105 µM (active).
As to `O=[N+]([O-])c1cn2c(n1)OC[C@@H](OCc1ccc(OC(F)(F)F)cc1)C2`, the max response was -7.72%.
For `Cc1cnn(C)c1C(=O)Nc1cc(Nc2ccc3c(C=Cc4ccccn4)n[nH]c3c2)ccc1F`, the Potency is 13.2 µM (active).
Still for that read-out and setting: with `OCCNC1CCCc2c1[nH]c1ccc(-c3ccccc3)cc21` (stereo unspecified) the figure was 16.4 µM (active).
Take `CC(C)n1cnc2c(NCCc3ccc(O)cc3)nc(-c3csc4ccccc34)nc21`: the max response was -7.93%.
For the compound `CN[C@H](CC(C)C)C(=O)N[C@H]1C(=O)N[C@@H](CC(N)=O)C(=O)N[C@@H]2C(=O)N[C@H]3C(=O)N[C@H](C(=O)N[C@H](C(=O)O)c4cc(O)cc(O)c4-c4cc3ccc4O)[C@H](O)c3ccc(c(Cl)c3)Oc3cc2cc(c3O[C@@H]2O[C@H](CO)[C@@H](O)[C@H](O)[C@@H]2O[C@H]2C[C@](C)(N)[C@H](O)[C@H](C)O2)Oc2ccc(cc2Cl)[C@H]1O`, the max response was -4.89%.

For the origin of these results see PubChem BioAssay (NCATS).
